Laboratory results as given in PubChem BioAssay (Tox21).
Results filed as inconclusive are left out. The source made the active and inactive calls. Unless noted, the call rests on the fitted dose curve; in most records, active means well fitted curve in the direction sought with a large enough effect in the repeat runs; inconclusive means weak or mixed curves; inactive means no such curve, though single readings can be large; an effect the other way counts as inactive or inconclusive.

Columns and labels:
[1] = qHTS assay to identify small molecule antagonists of the progesterone receptor (PR) signaling pathway - cell viability counter screen (AID 1346798); conditions: PR-UAS-bla HEK293T viability, CellTiter-Glo luminescence, 16 h; series mostly up to 92.4 µM; further: nearly all actives have a fitted effect of over 50% in size; further: potency means the concentration at half of the fitted maximal effect
Summary of the method: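 ATP content as viability readout: CellTiter-Glo luminescence, 30 min room temperature, in PR-UAS-bla HEK293T cells after 16 hr compound/R5020 treatment at 37C and 5% CO2.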

[2] = qHTS assay to identify small molecule agonists of the progesterone receptor (PR) signaling pathway - cell viability counter screen (AID 1346799; calls by dose curve; further: nearly all actives have a fitted effect of over 45% in size); conditions: PR-UAS-bla HEK293T viability, CellTiter-Glo luminescence, 16 h; series mostly up to 92.4 µM
Summary of the method: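 Cytotoxicity in PR-bla HEK293T cells: 16 h compound, 37C; CellTiter-Glo added post-FRET read; luminescence after 30 min RT.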

[3] = qHTS assay to identify small molecule antagonists of the TGF-beta/Smad signaling pathway - cell viability counter screen (AID 1346824); conditions: SBE-bla HEK293T viability, CellTiter-Glo luminescence; series mostly up to 76.8 µM; further: nearly all actives have a fitted effect of over 50% in size
Summary of the method: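 SBE-bla HEK 293T cells, incubated overnight, then compound plus 0.25 ng/mL TGF-beta1 (stock added) for 5 hr at 37 C. Viability was read in the same wells by CellTiter-Glo luminescence after 30 min at room temperature.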

[4] = qHTS assay to identify small molecule agonists of the TGF-beta/Smad signaling pathway - cell viability counter screen (AID 1346829); conditions: SBE-bla HEK293T viability, CellTiter-Glo luminescence, 5 h; series mostly up to 76.8 µM; further: top concentration of the series differs between compounds; nearly all actives have a fitted effect of over 45% in size
Summary of the method: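 Luminescence from CellTiter-Glo, read after a 30 min room-temperature incubation, gives cell viability of SBE-bla HEK 293T cells treated 5 hr with compounds at 37 C.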

[5] = qHTS assay to identify small molecule agonists of the TGF-beta/Smad signaling pathway (AID 1346859; active means well fitted activation curve with a large enough effect in the signal ratio in the repeat runs, not every such curve was filed as active; the % refers to the signal ratio); conditions: SBE-bla HEK293T, TGF-beta/Smad beta-lactamase reporter, 5 h; series mostly up to 76.8 µM
Summary of the method: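 Stable Smad binding element-beta-lactamase HEK 293T cells; 5 hr compound exposure at 37 C under 5% CO2; 2 hr room-temperature substrate step; fluorescence excited at 405 nm, collected at 460 nm and 530 nm.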

[6] = biological target: Thyrotropin-releasing hormone receptor (Homo sapiens) (UniProt P34981); test: qHTS assay to identify small molecule antagonists of the thyrotropin-releasing hormone receptor (TRHR) signaling pathway (AID 1346877; active means well fitted inhibition curve with a large enough effect in the repeat runs, not every such curve was filed as active); conditions: TRHR-HEK293, TRH-induced calcium fluorescence, antagonist mode; series mostly up to 51.3 µM
Summary of the method: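 Human TRHR in HEK293 cells; inhibition of the intracellular calcium rise triggered by 1 nM TRH was followed by fluorescence over 3 min. Compounds were run at 15 concentrations, three replicates each.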

[7] = biological target: Thyrotropin-releasing hormone receptor (Homo sapiens) (UniProt P34981); test: qHTS assay to identify small molecule agonists of the thyrotropin-releasing hormone receptor (TRHR) signaling pathway (AID 1346891; calls by dose curve; further: potency means the concentration at half of the fitted maximal effect;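 on activation: HEK293 cells expressing TRHR with calcium dye readout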); conditions: TRHR-HEK293 calcium fluorescence, agonist mode; series mostly up to 57.6 µM
Summary of the method: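 In 1536-format, 1500 TRHR-Hek293 cells per well grew 18 h, took up calcium dye for 2 h at 37 °C, received compound, and were read kinetically; 15-point titrations, triplicates.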

[8] = Human pregnane X receptor (PXR) small molecule agonists, qHTS cell viability counter screen (AID 1346977); conditions: PXR-Luc HepG2 viability, CellTiter-Fluor, 24 h; series mostly up to 92.4 µM; further: nearly all actives have a fitted effect of over 50% in size; further: potency means the concentration at half of the fitted maximal effect
Summary of the method: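 Readout is CellTiter-Fluor fluorescence from PXR-Luc HepG2 cells. Plated cells rested 5hr, then were treated with compounds for 24hr at 37C and 5% CO2, with reagent present during the last hour.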

[9] = Caspase-3/7 induction in HepG2 cells by small molecules, qHTS assay (AID 1346978); conditions: HepG2 caspase-3/7 activation, Caspase-Glo luminescence, 17 h; series mostly up to 92.4 µM; further: nearly all actives have a fitted effect of over 15% in size
Summary of the method: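 Wild-type HepG2 cells, 2,000/well, settled 5 hr at 37 C and 5% CO2, then compound-treated for 17 hr; caspase-3/7 activity read by luminescent Caspase-Glo 3/7 after 30 min at room temperature.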

[10] = Caspase-3/7 induction in CHO-K1 cells by small molecules, qHTS cell viability counter screen (AID 1346979); conditions: CellTiter-Fluor fluorescence, 17 h; series mostly up to 92.4 µM; further: nearly all actives have a fitted effect of over 35% in size; further: potency means the concentration at half of the fitted maximal effect
Summary of the method: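 To flag cytotoxic compounds, treated CHO-K1 wild-type cells were given CellTiter-Fluor at 16hr and read fluorescently after 1hr at 37C; the caspase-3/7 luminescence was measured in these same wells.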
On the % scale 0 is the no-effect control and ±100 the full control effect.

Sequence of Thyrotropin-releasing hormone receptor (Homo sapiens) (P34981 whole entry, looked up): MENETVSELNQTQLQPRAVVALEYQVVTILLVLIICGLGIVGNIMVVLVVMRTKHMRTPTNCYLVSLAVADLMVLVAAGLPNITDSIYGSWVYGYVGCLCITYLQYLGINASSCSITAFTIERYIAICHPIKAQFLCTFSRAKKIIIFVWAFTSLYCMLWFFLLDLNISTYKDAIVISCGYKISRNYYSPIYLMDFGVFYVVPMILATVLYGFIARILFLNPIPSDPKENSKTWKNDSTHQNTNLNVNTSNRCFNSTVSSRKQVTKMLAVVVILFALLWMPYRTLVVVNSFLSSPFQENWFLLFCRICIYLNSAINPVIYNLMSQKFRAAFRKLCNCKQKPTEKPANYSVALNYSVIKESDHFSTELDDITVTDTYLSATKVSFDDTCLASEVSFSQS

Cc1c[nH]c(=O)[nH]c1=O
inactive: Potency [1] | Potency [2] | Potency [3] | Potency [4] | outcome [5] | Potency [6] | Potency [7] | Potency [8] | Potency [9] | Potency [10]

CC1=CC[C@@H](C(C)(C)O)CC1
inactive: Potency [1] | Potency [2] | Potency [3] | Potency [4] | outcome [5] | Potency [6] | Potency [7] | Potency [8] | Potency [9] | Potency [10]

CC(C)(C)C1=CC(=O)C(C(C)(C)C)=CC1=O
inactive: Potency [1] | Potency [2] | Potency [3] | Potency [4] | outcome [5] | Potency [6] | Potency [7] | Potency [8] | Potency [9]

CC(CC(C)(C)C)CC(C)(C)CC(C)(C)C (stereo not drawn)
inactive: Potency [1] | Potency [2] | Potency [3] | Potency [4] | outcome [5] | Potency [6] | Potency [7] | Potency [8] | Potency [9] | Potency [10]

CCN(CC)c1ccc2c(c1)Oc1cc(N(CC)CC)ccc1C21OC(=O)c2ccccc21
active: Potency [7] 15.1 µM | Potency [8] 4.22 µM | Potency [10] 2.37 µM
inactive: Potency [1] | Potency [2] | Potency [3] | Potency [4] | outcome [5] | Potency [6] | Potency [9]

Oc1ccc(Cl)cc1C1CCCC1
inactive: Potency [1] | Potency [2] | Potency [3] | Potency [4] | outcome [5] | Potency [6] | Potency [7] | Potency [8]

CCCCNc1ccc(NCCCC)c2c1C(=O)c1ccccc1C2=O
inactive: activity change, negative = cytotoxicity [1] -7.34% [at 18.9 µM] | activity change, negative = cytotoxicity [2] -18.3% [at 19 µM] | viability change, negative = cytotoxic [3] 4.33% [at 15.8 µM] | activity change, negative = cytotoxicity [4] 2.74% [at 15.8 µM] | activation [5] 0.206% [at 15.8 µM] | activity, negative = inhibition [6] 0.3% [at 10.5 µM] | activation [7] -0.167% [at 11.8 µM] | activity change, negative = cytotoxicity [8] -9.38% [at 19 µM] | caspase activation [9] -1.98% [at 19 µM]

O=C(c1ccccc1)c1ccc(Cl)cc1
inactive: Potency [1] | Potency [2] | Potency [3] | Potency [4] | outcome [5] | Potency [6] | Potency [7] | Potency [8] | Potency [9]

C/C=C/C(=O)C1=C(C)C=CCC1(C)C
inactive: Potency [1] | Potency [2] | Potency [3] | Potency [4] | outcome [5] | Potency [6] | Potency [7] | Potency [8] | Potency [9] | Potency [10]

CC(=O)N(C)C
inactive: Potency [1]

Cc1ccc2n[nH]nc2c1
inactive: Potency [1] | Potency [2] | Potency [3] | Potency [4] | outcome [5] | Potency [6] | Potency [7] | Potency [8] | Potency [9]

O=C1CCCCCCCCCCCCCC1
inactive: Potency [1] | Potency [2] | Potency [3] | Potency [4] | outcome [5] | Potency [6] | Potency [7] | Potency [8] | Potency [9] | Potency [10]

CCN(CCC#N)c1ccc(N=Nc2ccc([N+](=O)[O-])cc2)cc1
inactive: Potency [1] | Potency [2] | Potency [3] | Potency [4] | outcome [5] | Potency [6] | Potency [7] | Potency [8] | Potency [9] | Potency [10]

NC(=O)C1CO1 (stereo not drawn)
inactive: Potency [1] | Potency [2] | Potency [3] | Potency [4] | outcome [5] | Potency [6] | Potency [7] | Potency [8] | Potency [9] | Potency [10]

C=CC(=O)OCCOC1C2CCC1C1CC=CC12 (stereo not drawn)
inactive: activity change, negative = cytotoxicity [1] 13.6% [at 18.9 µM] | activity change, negative = cytotoxicity [2] 1.19% [at 19 µM] | viability change, negative = cytotoxic [3] -7.56% [at 15.8 µM] | activity change, negative = cytotoxicity [4] 7.46% [at 15.8 µM] | activation [5] -4.69% [at 15.8 µM] | activity, negative = inhibition [6] 0.809% [at 10.5 µM] | activation [7] -0.0878% [at 11.8 µM] | activity change, negative = cytotoxicity [8] 5.4% [at 19 µM] | caspase activation [9] 2.88% [at 19 µM]

C1=CCCC1
inactive: Potency [1] | Potency [2] | Potency [3] | Potency [4] | outcome [5] | Potency [6] | Potency [7] | Potency [8] | Potency [9] | Potency [10]

CCc1cccc(CC)c1
inactive: Potency [1] | Potency [2] | Potency [3] | Potency [4] | outcome [5] | Potency [6] | Potency [7] | Potency [8]

CC1(C)[C@H](C(=O)OCc2cccc(Oc3ccccc3)c2)[C@@H]1C=C(Cl)Cl
inactive: Potency [1] | Potency [2] | Potency [3] | Potency [4] | outcome [5] | Potency [6] | Potency [7] | Potency [8] | Potency [9] | Potency [10]

CCn1c2ccccc2c2ccccc21
inactive: Potency [1] | Potency [2] | Potency [3] | Potency [4] | outcome [5] | Potency [6] | Potency [7] | Potency [8] | Potency [9]

CCCCCCCC1CCC(=O)O1 (stereo not drawn)
inactive: Potency [1]

CC(C=O)c1ccccc1 (stereo not drawn)
inactive: Potency [1] | Potency [2] | Potency [3] | Potency [4] | outcome [5] | Potency [6] | Potency [7] | Potency [8] | Potency [9]

COc1cccc(-c2ccc(/C=C\CN3CCCCCC3)cc2Cl)c1
inactive: Potency [1] | Potency [2] | Potency [3] | Potency [4] | outcome [5] | Potency [6] | Potency [7]
active: Potency [8] 48.3 µM

O=C1CCC(=O)N1
inactive: Potency [1] | Potency [2] | Potency [3] | Potency [4] | outcome [5] | Potency [6] | Potency [7] | Potency [8] | Potency [9] | Potency [10]

O=C(Nc1ccc([N+](=O)[O-])cc1)Nc1ccc([N+](=O)[O-])cc1 (tested in a mixture with another compound)
inactive: Potency [2] | Potency [3] | Potency [4] | outcome [5] | Potency [6] | Potency [7] | Potency [8] | Potency [9]
active: Potency [1] 1.19 µM
